Source: PMC5540273 (PLoS ONE, 2017)

The compounds below were run on PAK7. Conditions: concentration: 1 μM, replicates: in singlicate; n = 1.
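Also: KINOMEscan kinase panel screen.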

For `CCC(CC)(CC)n1cnc2c(N)ncnc21` [SKF-97620], which “%Inh” value is on record?
The value was 10%.

How did the “%Inh” value turn out when `Cc1ccc(NC(=O)c2cccc(C#N)c2)cc1-c1ccc(C(=O)Nc2ccncc2)cc1` [GSK1398463] was run?
The value was 1%.

Which “%Inh” value does the source give for `CSc1nn2c(=O)cc(N3CCOCC3)nc2n1Cc1cccc(Cl)c1Cl` [GSK2347225] here?
The value was 26%.

With `FC(F)(F)c1cc(Nc2nccc(-c3c(-c4ccc(Cl)cc4)nn4ncccc34)n2)ccc1Cl` [GW829351] as the compound, how does the “%Inh” value read?
The value was 0%.

For `CC(=O)Nc1n[nH]c2ncc(-c3ccccc3)cc12` [SB-548492], which “%Inh” value is on record?
Its value is 0%.

`O=C(Nc1n[nH]c2nc(-c3ccco3)c(Br)cc12)c1ccc(CN2CCCC2)cc1.O=C(O)[C@H](O)[C@@H](O)C(=O)O` [SB-742352] was tested. Which “%Inh” value did it give?
Its value is 0%.

`O=C(NCCCN1CCCC1=O)c1cnc(NCc2cc(Cl)ccc2Cl)nc1NC1CCNCC1` was tested. Which “%Inh” value did it give?
Its value is 0%.

`Nc1nccc2scc(-c3ccc4c(c3)CCN4C(=O)Cc3cc(F)ccc3F)c12` [GSK2587663] was tested. Which “%Inh” value did it give?
The value was 0%.

For `CN1CCC(n2cnc(-c3ccc(F)cc3)c2-c2ccnc(NC3CCNCC3)n2)CC1` [SB-229482], which “%Inh” value is on record?
The value was 10%.

With `Oc1ccc2ncnc(Nc3ccc(OCc4ccccc4)cc3)c2c1` [GI262866] as the compound, how does the “%Inh” value read?
The value was 0%.

Which “%Inh” value does the source give for `COc1ccc(NC(=O)c2ccc(-c3cc(-c4nnc(C)o4)ccc3C)cc2)cc1` [GW595885] here?
The value was 0%.

`CC(C)N1CCC(n2cnc(-c3ccc(F)cc3)c2-c2ccnc(N)n2)CC1` [SB-223132] was tested. Which “%Inh” value did it give?
The value was 0%.

With `COc1ccc(Nc2nccc(N3CCC(NC(=O)Nc4ccc5c(c4)OCO5)C3)n2)cc1` (centres unmarked) [GSK1379745] as the compound, how does the “%Inh” value read?
The value was 0%.

`COC(=O)c1cccc(NC(=O)NCCNc2ccnc(Nc3ccc(F)cc3)n2)c1` [GSK1379883] was tested. Which “%Inh” value did it give?
The value was 0%.

For `COc1cc2c(Nc3cccc(NC(=O)c4ccccc4)c3)ncnc2cc1OCCCN1CCOCC1` [GSK223810], which “%Inh” value is on record?
The value was 0%.

How did the “%Inh” value turn out when `O=C(Nc1ccccc1)Nc1ccc(Oc2ccc3nccn3n2)cc1` was run?
The value was 0%.

`Nc1nc(-c2ccccn2)c(-c2ccnc3ccccc23)s1` [GW548057] was tested. Which “%Inh” value did it give?
The value was 26%.

Which “%Inh” value does the source give for `Cc1ccc(O)cc1Nc1cc(C(F)(F)F)nc2ccc(-c3ccncc3)cc12` [GW630823] here?
Its value is 7%.

How did the “%Inh” value turn out when `Fc1cccc(COc2ccc(Nc3ncnc4sc(-c5ccc[nH]5)cc34)cc2Cl)c1` [GW707818] was run?
The value was 12%.

Which “%Inh” value does the source give for `Fc1cccc(COc2ccc(Nc3ncnc4cc[nH]c34)cc2Cl)c1` here?
The value was 22%.

How did the “%Inh” value turn out when `Nc1nc(-c2ccc3c(N)n[nH]c3c2)cc(N2CCC[C@@H](C(=O)Nc3ccccc3)C2)n1.O=C(O)C(F)(F)F.O=C(O)C(F)(F)F` [GSK2288359] was run?
Its value is 6%.

With `O=C(CCO)NCCn1ccc2ncnc(Nc3ccc(Oc4cccc(C(F)(F)F)c4)c(Cl)c3)c21` as the compound, how does the “%Inh” value read?
The value was 0%.

`CNc1nccc(-c2c(-c3ccc(F)cc3)ncn2CCCN2CCOCC2)n1` [SB-222516] was tested. Which “%Inh” value did it give?
Its value is 0%.

`Cc1ccc(C)c(NC(=O)NCCNc2ccnc(Nc3ccc(F)cc3)n2)c1` [GSK1379878] was tested. Which “%Inh” value did it give?
Its value is 0%.

Which “%Inh” value does the source give for `CC(C)(C)c1ccc(-n2cnc3c(N)ncnc32)cc1` [SKF-97263] here?
Its value is 0%.

`CS(=O)(=O)CCNCc1nc(-c2ccc3ncnc(Nc4ccc(OCc5cccc(F)c5)c(Cl)c4)c3c2)cs1.Cl` [GW583340] was tested. Which “%Inh” value did it give?
Its value is 7%.

With `CCCc1ccc(S(=O)(=O)NC2CCN(c3ccnc(Nc4ccc(OC)cc4)n3)C2)cc1` (centres unmarked) [GSK1379737] as the compound, how does the “%Inh” value read?
The value was 0%.

`FC(F)(F)c1ccc(-c2nn3ncccc3c2-c2ccnc(Nc3cccc(C(F)(F)F)c3)n2)cc1` [GW828205] was tested. Which “%Inh” value did it give?
The value was 0%.

How did the “%Inh” value turn out when `Cc1cccc(-c2nc(Nc3ccc4[nH]nnc4c3)c3ccccc3n2)n1` [GW867587] was run?
Its value is 0%.

Which “%Inh” value does the source give for `O=C(Nc1ccccc1F)NC1CCN(c2ccnc(Nc3ccc(F)cc3)n2)C1` (centres unmarked) [GSK1379722] here?
Its value is 0%.

For `COc1ccc(NC(=O)Nc2ccc(C)c(-c3ccc(C(=O)Nc4ccncc4)cc3)c2)cc1` [GSK1398475], which “%Inh” value is on record?
The value was 9%.

`Clc1ccc(-c2cc(-c3c[nH]nc3-c3ccccn3)ccn2)cc1` [GW681251] was tested. Which “%Inh” value did it give?
The value was 0%.

`Clc1cc(Nc2ncnc3cc[nH]c23)ccc1OCc1ccccn1` was tested. Which “%Inh” value did it give?
The value was 7%.

For `CNc1nccc(-c2c(-c3ccc(F)cc3)ncn2C2CCN(C)CC2)n1` [SB-222903], which “%Inh” value is on record?
The value was 0%.

`c1ccc(-c2ccc3c(-c4ccnc(Nc5ccc6c(c5)OCCO6)n4)cnn3n2)cc1` [GW818941] was tested. Which “%Inh” value did it give?
Its value is 0%.

The compounds below were run on T1, PCTK1. Conditions: concentration: 1 μM, replicates: in singlicate; n = 1.
T1 construct: gene CDK16

`CCC(CC)(CC)n1cnc2c(N)ncnc21` [SKF-97620] was tested. Which “%Inh” value did it give?
Its value is 2%.

How did the “%Inh” value turn out when `Cc1ccc(NC(=O)c2cccc(C#N)c2)cc1-c1ccc(C(=O)Nc2ccncc2)cc1` [GSK1398463] was run?
Its value is 2%.

For `CSc1nn2c(=O)cc(N3CCOCC3)nc2n1Cc1cccc(Cl)c1Cl` [GSK2347225], which “%Inh” value is on record?
Its value is 15%.

Which “%Inh” value does the source give for `FC(F)(F)c1cc(Nc2nccc(-c3c(-c4ccc(Cl)cc4)nn4ncccc34)n2)ccc1Cl` [GW829351] here?
Its value is 0%.

Which “%Inh” value does the source give for `CC(=O)Nc1n[nH]c2ncc(-c3ccccc3)cc12` [SB-548492] here?
Its value is 3%.

With `O=C(Nc1n[nH]c2nc(-c3ccco3)c(Br)cc12)c1ccc(CN2CCCC2)cc1.O=C(O)[C@H](O)[C@@H](O)C(=O)O` [SB-742352] as the compound, how does the “%Inh” value read?
Its value is 0%.

How did the “%Inh” value turn out when `O=C(NCCCN1CCCC1=O)c1cnc(NCc2cc(Cl)ccc2Cl)nc1NC1CCNCC1` was run?
The value was 0%.

`Nc1nccc2scc(-c3ccc4c(c3)CCN4C(=O)Cc3cc(F)ccc3F)c12` [GSK2587663] was tested. Which “%Inh” value did it give?
The value was 0%.

`CN1CCC(n2cnc(-c3ccc(F)cc3)c2-c2ccnc(NC3CCNCC3)n2)CC1` [SB-229482] was tested. Which “%Inh” value did it give?
The value was 0%.

With `Oc1ccc2ncnc(Nc3ccc(OCc4ccccc4)cc3)c2c1` [GI262866] as the compound, how does the “%Inh” value read?
Its value is 10%.

How did the “%Inh” value turn out when `COc1ccc(NC(=O)c2ccc(-c3cc(-c4nnc(C)o4)ccc3C)cc2)cc1` [GW595885] was run?
The value was 6%.

With `CC(C)N1CCC(n2cnc(-c3ccc(F)cc3)c2-c2ccnc(N)n2)CC1` [SB-223132] as the compound, how does the “%Inh” value read?
The value was 0%.

For `COc1ccc(Nc2nccc(N3CCC(NC(=O)Nc4ccc5c(c4)OCO5)C3)n2)cc1` (centres unmarked) [GSK1379745], which “%Inh” value is on record?
The value was 6%.

With `COC(=O)c1cccc(NC(=O)NCCNc2ccnc(Nc3ccc(F)cc3)n2)c1` [GSK1379883] as the compound, how does the “%Inh” value read?
The value was 0%.

Which “%Inh” value does the source give for `COc1cc2c(Nc3cccc(NC(=O)c4ccccc4)c3)ncnc2cc1OCCCN1CCOCC1` [GSK223810] here?
Its value is 0%.

With `O=C(Nc1ccccc1)Nc1ccc(Oc2ccc3nccn3n2)cc1` as the compound, how does the “%Inh” value read?
The value was 0%.

How did the “%Inh” value turn out when `Nc1nc(-c2ccccn2)c(-c2ccnc3ccccc23)s1` [GW548057] was run?
Its value is 0%.

For `Cc1ccc(O)cc1Nc1cc(C(F)(F)F)nc2ccc(-c3ccncc3)cc12` [GW630823], which “%Inh” value is on record?
Its value is 0%.

Which “%Inh” value does the source give for `Fc1cccc(COc2ccc(Nc3ncnc4sc(-c5ccc[nH]5)cc34)cc2Cl)c1` [GW707818] here?
The value was 0%.

For `Fc1cccc(COc2ccc(Nc3ncnc4cc[nH]c34)cc2Cl)c1`, which “%Inh” value is on record?
Its value is 5%.

With `Nc1nc(-c2ccc3c(N)n[nH]c3c2)cc(N2CCC[C@@H](C(=O)Nc3ccccc3)C2)n1.O=C(O)C(F)(F)F.O=C(O)C(F)(F)F` [GSK2288359] as the compound, how does the “%Inh” value read?
Its value is 14%.

For `O=C(CCO)NCCn1ccc2ncnc(Nc3ccc(Oc4cccc(C(F)(F)F)c4)c(Cl)c3)c21`, which “%Inh” value is on record?
The value was 0%.

How did the “%Inh” value turn out when `CNc1nccc(-c2c(-c3ccc(F)cc3)ncn2CCCN2CCOCC2)n1` [SB-222516] was run?
The value was 0%.

Which “%Inh” value does the source give for `Cc1ccc(C)c(NC(=O)NCCNc2ccnc(Nc3ccc(F)cc3)n2)c1` [GSK1379878] here?
The value was 0%.

`CC(C)(C)c1ccc(-n2cnc3c(N)ncnc32)cc1` [SKF-97263] was tested. Which “%Inh” value did it give?
The value was 0%.

Which “%Inh” value does the source give for `CS(=O)(=O)CCNCc1nc(-c2ccc3ncnc(Nc4ccc(OCc5cccc(F)c5)c(Cl)c4)c3c2)cs1.Cl` [GW583340] here?
The value was 3%.

With `CCCc1ccc(S(=O)(=O)NC2CCN(c3ccnc(Nc4ccc(OC)cc4)n3)C2)cc1` (centres unmarked) [GSK1379737] as the compound, how does the “%Inh” value read?
Its value is 0%.

`FC(F)(F)c1ccc(-c2nn3ncccc3c2-c2ccnc(Nc3cccc(C(F)(F)F)c3)n2)cc1` [GW828205] was tested. Which “%Inh” value did it give?
The value was 0%.

For `Cc1cccc(-c2nc(Nc3ccc4[nH]nnc4c3)c3ccccc3n2)n1` [GW867587], which “%Inh” value is on record?
The value was 0%.

How did the “%Inh” value turn out when `O=C(Nc1ccccc1F)NC1CCN(c2ccnc(Nc3ccc(F)cc3)n2)C1` (centres unmarked) [GSK1379722] was run?
The value was 6%.

With `COc1ccc(NC(=O)Nc2ccc(C)c(-c3ccc(C(=O)Nc4ccncc4)cc3)c2)cc1` [GSK1398475] as the compound, how does the “%Inh” value read?
Its value is 0%.

`Clc1ccc(-c2cc(-c3c[nH]nc3-c3ccccn3)ccn2)cc1` [GW681251] was tested. Which “%Inh” value did it give?
Its value is 0%.

How did the “%Inh” value turn out when `Clc1cc(Nc2ncnc3cc[nH]c23)ccc1OCc1ccccn1` was run?
The value was 2%.

For `CNc1nccc(-c2c(-c3ccc(F)cc3)ncn2C2CCN(C)CC2)n1` [SB-222903], which “%Inh” value is on record?
Its value is 0%.

Which “%Inh” value does the source give for `c1ccc(-c2ccc3c(-c4ccnc(Nc5ccc6c(c5)OCCO6)n4)cnn3n2)cc1` [GW818941] here?
The value was 0%.

How did the “%Inh” value turn out when `COc1ccc(-c2nc3n(c2-c2ccncc2)CCC3)cc1` [SKF-104493] was run?
The value was 0%.
